Measured values published in PubChem BioAssay (Tox21).
“And” between values parts separate entries of the source, which are not always exact repeats. Equal values may be shown once. Unmarked numbers belong to inactive results. Records with an inconclusive call do not appear. Where a call stands in place of a potency, no number is given. The source made the active and inactive calls. Unless noted, the call rests on the fitted dose curve; in most records, active means well fitted curve in the direction sought with a large enough effect in the repeat runs; inconclusive means weak or mixed curves; inactive means no such curve, though single readings can be large; an effect the other way counts as inactive or inconclusive.

How the values were obtained:
[1] = qHTS assay to identify small molecule agonists of the TGF-beta/Smad signaling pathway - cell viability counter screen (AID 1346829); further: nearly all actives have a fitted effect of over 45% in size; further: potency means the concentration at half of the fitted maximal effect
Summary of the method: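 In parallel with the Smad reporter read, viability of HEK 293T cells stably carrying SBE-bla is quantified by ATP luminescence following 5 hr compound treatment.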

[2] = target: Thyrotropin-releasing hormone receptor (Homo sapiens) (UniProt P34981); assay: qHTS assay to identify small molecule antagonists of the thyrotropin-releasing hormone receptor (TRHR) signaling pathway (AID 1346877; active means well fitted inhibition curve with a large enough effect in the repeat runs, not every such curve was filed as active; further: potency means the concentration at half of the fitted maximal effect)
Summary of the method: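 Human TRHR in HEK293 cells; inhibition of the intracellular calcium rise triggered by 1 nM TRH was followed by fluorescence over 3 min. Compounds were run at 15 concentrations, three replicates each.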

[3] = target: Thyrotropin-releasing hormone receptor (Homo sapiens) (UniProt P34981); assay: qHTS assay to identify small molecule agonists of the thyrotropin-releasing hormone receptor (TRHR) signaling pathway (AID 1346891; calls by dose curve; further: series mostly up to about 58 µM)
Summary of the method: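 Agonist-mode intracellular calcium readout: kinetic fluorescence over 3 min at 1 s intervals after compound addition to TRHR-HEK293 cells (18 h seeded, 2 h dye-loaded at 37 C). Fifteen concentrations, triplicates.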

[4] = Human pregnane X receptor (PXR) small molecule agonists, qHTS cell viability counter screen (AID 1346977); further: nearly all actives have a fitted effect of over 50% in size; further: potency means the concentration at half of the fitted maximal effect
Summary of the method: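 Same-well viability read: CellTiter-Fluor added after 23 hr compound exposure, fluorescence measured 1 hr later. Cells were PXR-Luc HepG2 seeded at 2,000/well in 5% charcoal-stripped FBS medium, rested 5 hr before dosing at 37 C.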

[5] = Caspase-3/7 induction in HepG2 cells by small molecules, qHTS assay (AID 1346978); further: nearly all actives have a fitted effect of over 15% in size; further: potency means the concentration at half of the fitted maximal effect
Summary of the method: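 Wild-type HepG2 cells, 2,000/well, settled 5 hr at 37 C and 5% CO2, then compound-treated for 17 hr; caspase-3/7 activity read by luminescent Caspase-Glo 3/7 after 30 min at room temperature.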

[6] = Caspase-3/7 induction in CHO-K1 cells by small molecules, qHTS cell viability counter screen (AID 1346979); further: nearly all actives have a fitted effect of over 35% in size; further: potency means the concentration at half of the fitted maximal effect
Summary of the method: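 Cytotoxicity counter screen: CellTiter-Fluor added to compound-treated wild-type CHO-K1 cells at 16 h (37C, 5% CO2), fluorescence measured 1 h later; same wells as caspase-3/7 measurement.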

[7] = Caspase-3/7 induction in CHO-K1 cells by small molecules, qHTS assay (AID 1346980); further: nearly all actives have a fitted effect of over 15% in size; further: potency means the concentration at half of the fitted maximal effect
Summary of the method: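 Wild-type CHO-K1 cells exposed to compounds for 17hr at 37 C, 5% CO2. Caspase-3/7 activity then measured by Caspase-Glo 3/7 luminescence after 30min at room temperature.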

[8] = target: Nuclear receptor subfamily 1 group I member 2 (Homo sapiens) (UniProt O75469); assay: Human pregnane X receptor (PXR) small molecule agonists, qHTS assay (AID 1346982); further: nearly all actives have a fitted effect of over 35% in size; further: potency means the concentration at half of the fitted maximal effect
Summary of the method: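 After plating in 5% charcoal-stripped FBS and a 5 hr rest, PXR-Luc HepG2 cells received compounds in DMSO. Following 24 hr at 37 C, ONE-Glo was added and light output read.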

[9] = target: Cytochrome P450 2D6 (Homo sapiens) (UniProt P10635); assay: Cytochrome P450 Family 2 Subfamily D Member 6 (CYP2D6) small molecule antagonists: luciferase reporter qHTS assay (AID 1671196); further: nearly all actives have a fitted effect of over 50% in size; further: potency means the concentration at half of the fitted maximal effect
Summary of the method: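 Quantitative HTS of Tox21 chemicals against CYP2D6 using a luminescent proluciferin substrate. After NADPH addition, 1 h room-temperature reaction; luminescence recorded 20 min post detection reagent.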

[10] = target: Cytochrome P450 2C9 (Homo sapiens) (UniProt P11712); assay: Cytochrome P450 Family 2 Subfamily C Member 9 (CYP2C9) small molecule antagonists: luciferase reporter qHTS assay (AID 1671198); further: nearly all actives have a fitted effect of over 50% in size; further: potency means the concentration at half of the fitted maximal effect
Summary of the method: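 P450-Glo proluciferin substrate with CYP2C9 enzyme; 10 min RT preincubation, then NADPH regeneration 1 h at 37C; luciferin detection reagent 20 min RT, luminescence in relative luminescence units.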

[11] = qHTS assay to identify small molecule agonists of the TGF-beta/Smad signaling pathway (AID 1346859; active means well fitted activation curve with a large enough effect in the signal ratio in the repeat runs, not every such curve was filed as active; the % refers to the signal ratio; further: series mostly up to about 77 µM)
Summary of the method: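 Fluorescence (ex 405 nm; em 460 and 530 nm) was read 2 h after LiveBLAzer FRET substrate at RT. The preceding compound treatment of overnight-plated SBE-bla HEK293T cells lasted 5 h at 37 C.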

[12] = target: Nuclear receptor subfamily 1 group I member 2 (Homo sapiens) (UniProt O75469); assay: CYP3A4 induction through human pregnane X receptor (PXR) by small molecules, qHTS assay (AID 1346984); further: nearly all actives have a fitted effect of over 40% in size; further: potency means the concentration at half of the fitted maximal effect
Summary of the method: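 Human PXR activation is tracked via CYP3A4 promoter-luciferase in DPX-2 (HepG2) cells. Compounds treat cells for 24hr at 37C, and luminescence is read after One-Glo.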

[13] = target: Nuclear receptor subfamily 1 group I member 2 (Homo sapiens) (UniProt O75469); assay: Human pregnane X receptor (PXR) activation by small molecules, qHTS assay (AID 1346985); further: potency means the concentration at half of the fitted maximal effect; nearly all actives have a fitted effect of over 40% in size
Summary of the method: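 DPX-2 cells (HepG2 co-transfected with a PXR response element and a CYP3A4-promoter luciferase construct) were seeded at 2,000 per well, rested 5 hr at 37C, then exposed to DMSO-dissolved compounds for 24 hr. Activation was read as luciferase luminescence.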

[14] = target: Cytochrome P450 2C19 (Homo sapiens) (UniProt P33261); assay: Cytochrome P450 Family 2 Subfamily C Member 19 (CYP2C19) small molecule antagonists: luciferase reporter qHTS assay (AID 1671197); further: nearly all actives have a fitted effect of over 65% in size; further: potency means the concentration at half of the fitted maximal effect
Summary of the method: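 Compounds were tested on CYP2C19 activity via proluciferin conversion to luciferin. The 37C, 1 h reaction followed NADPH addition; detection reagent stopped it.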

[15] = target: Cytochrome P450 1A2 (Homo sapiens) (UniProt P05177); assay: Cytochrome P450 Family 1 Subfamily A Member 2 (CYP1A2) small molecule antagonists: luciferase reporter qHTS assay (AID 1671199); further: nearly all actives have a fitted effect of over 50% in size; further: potency means the concentration at half of the fitted maximal effect
Summary of the method: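 Quantitative high-throughput format using the P450-Glo CYP1A2 system. Reaction initiated by NADPH regeneration solution, 1 h at room temperature, then stopped with detection reagent; luminescence measured 20 min later.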

[16] = Caspase-3/7 induction in HepG2 cells by small molecules, qHTS cell viability counter screen (AID 1346981); further: nearly all actives have a fitted effect of over 30% in size; further: potency means the concentration at half of the fitted maximal effect
Summary of the method: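 The parent HepG2 line is plated at 2,000 cells per well and rested 5 hr before compound pinning from DMSO stocks. Following a 16-hr treatment at 37 C, a fluorogenic live-cell substrate (CellTiter-Fluor) reports viability after 1 hr.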

[17] = qHTS assay to identify small molecule antagonists of the TGF-beta/Smad signaling pathway - cell viability counter screen (AID 1346824); further: nearly all actives have a fitted effect of over 50% in size; further: potency means the concentration at half of the fitted maximal effect
Summary of the method: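 SBE-bla HEK 293T cells, incubated overnight, then compound plus 0.25 ng/mL TGF-beta1 (stock added) for 5 hr at 37 C. Viability was read in the same wells by CellTiter-Glo luminescence after 30 min at room temperature.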

Sequence of Cytochrome P450 2D6 (Homo sapiens) (P10635 whole entry, looked up): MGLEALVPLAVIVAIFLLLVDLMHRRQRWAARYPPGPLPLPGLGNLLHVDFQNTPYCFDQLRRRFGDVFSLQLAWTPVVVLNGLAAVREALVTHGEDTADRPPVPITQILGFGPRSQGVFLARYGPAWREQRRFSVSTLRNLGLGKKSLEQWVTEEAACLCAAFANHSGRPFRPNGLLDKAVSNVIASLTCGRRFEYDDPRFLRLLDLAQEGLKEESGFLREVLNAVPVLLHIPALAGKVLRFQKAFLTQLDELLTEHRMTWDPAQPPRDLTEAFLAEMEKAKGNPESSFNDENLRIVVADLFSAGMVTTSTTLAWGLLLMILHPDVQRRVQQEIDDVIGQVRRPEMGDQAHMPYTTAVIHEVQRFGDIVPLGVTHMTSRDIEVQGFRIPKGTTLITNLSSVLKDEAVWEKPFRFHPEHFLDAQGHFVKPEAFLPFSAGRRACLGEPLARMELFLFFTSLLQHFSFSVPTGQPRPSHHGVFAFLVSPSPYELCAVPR
Sequence of Nuclear receptor subfamily 1 group I member 2 (Homo sapiens) (O75469 whole entry, looked up): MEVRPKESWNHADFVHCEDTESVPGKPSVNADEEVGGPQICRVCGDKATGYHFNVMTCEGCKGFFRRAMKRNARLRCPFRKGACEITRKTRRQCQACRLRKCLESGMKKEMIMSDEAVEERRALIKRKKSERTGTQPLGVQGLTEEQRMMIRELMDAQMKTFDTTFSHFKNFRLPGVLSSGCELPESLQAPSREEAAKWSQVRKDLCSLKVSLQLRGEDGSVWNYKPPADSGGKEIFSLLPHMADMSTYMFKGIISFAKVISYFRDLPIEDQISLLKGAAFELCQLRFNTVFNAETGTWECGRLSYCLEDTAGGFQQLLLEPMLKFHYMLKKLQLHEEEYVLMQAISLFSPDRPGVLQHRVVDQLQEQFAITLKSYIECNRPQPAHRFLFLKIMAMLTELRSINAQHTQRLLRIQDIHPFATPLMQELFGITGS
Sequence of Cytochrome P450 2C19 (Homo sapiens) (P33261 whole entry, looked up): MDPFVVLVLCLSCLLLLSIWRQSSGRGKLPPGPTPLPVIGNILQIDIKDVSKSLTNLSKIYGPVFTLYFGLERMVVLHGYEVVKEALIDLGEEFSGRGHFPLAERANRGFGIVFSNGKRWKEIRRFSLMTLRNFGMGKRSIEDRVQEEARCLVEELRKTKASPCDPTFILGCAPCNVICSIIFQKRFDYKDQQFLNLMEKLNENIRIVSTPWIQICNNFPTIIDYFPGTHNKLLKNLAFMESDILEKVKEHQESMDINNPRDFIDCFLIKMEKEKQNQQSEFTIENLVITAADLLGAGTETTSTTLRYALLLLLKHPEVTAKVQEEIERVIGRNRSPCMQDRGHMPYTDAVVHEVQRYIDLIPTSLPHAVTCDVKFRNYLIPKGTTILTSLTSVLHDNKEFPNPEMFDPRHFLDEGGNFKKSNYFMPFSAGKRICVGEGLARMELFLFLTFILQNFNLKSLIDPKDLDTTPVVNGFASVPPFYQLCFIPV
Sequence of Cytochrome P450 2C9 (Homo sapiens) (P11712 whole entry, looked up): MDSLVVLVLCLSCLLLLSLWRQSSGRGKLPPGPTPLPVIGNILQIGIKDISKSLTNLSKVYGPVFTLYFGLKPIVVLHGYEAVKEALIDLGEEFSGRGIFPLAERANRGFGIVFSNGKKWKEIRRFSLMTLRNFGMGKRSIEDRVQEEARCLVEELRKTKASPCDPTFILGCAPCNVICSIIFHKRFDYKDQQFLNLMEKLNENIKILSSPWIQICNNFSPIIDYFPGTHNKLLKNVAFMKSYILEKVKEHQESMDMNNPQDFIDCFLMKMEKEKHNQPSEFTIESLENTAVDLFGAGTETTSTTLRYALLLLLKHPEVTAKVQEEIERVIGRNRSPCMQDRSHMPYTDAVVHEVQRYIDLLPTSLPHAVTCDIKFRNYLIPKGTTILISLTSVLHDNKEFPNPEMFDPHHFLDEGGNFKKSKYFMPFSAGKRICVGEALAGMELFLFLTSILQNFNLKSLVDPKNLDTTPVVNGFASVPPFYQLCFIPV
Sequence of Thyrotropin-releasing hormone receptor (Homo sapiens) (P34981 whole entry, looked up): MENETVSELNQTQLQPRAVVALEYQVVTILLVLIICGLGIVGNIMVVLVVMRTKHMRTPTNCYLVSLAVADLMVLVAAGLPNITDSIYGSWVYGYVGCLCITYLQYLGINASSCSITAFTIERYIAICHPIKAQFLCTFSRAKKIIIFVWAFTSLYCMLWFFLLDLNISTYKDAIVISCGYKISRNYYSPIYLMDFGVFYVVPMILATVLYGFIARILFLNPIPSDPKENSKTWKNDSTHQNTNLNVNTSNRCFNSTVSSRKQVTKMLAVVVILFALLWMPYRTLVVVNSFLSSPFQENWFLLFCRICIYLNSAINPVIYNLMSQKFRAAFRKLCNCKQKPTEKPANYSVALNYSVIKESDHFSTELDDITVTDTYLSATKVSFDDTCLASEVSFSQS
Sequence of Cytochrome P450 1A2 (Homo sapiens) (P05177 whole entry, looked up): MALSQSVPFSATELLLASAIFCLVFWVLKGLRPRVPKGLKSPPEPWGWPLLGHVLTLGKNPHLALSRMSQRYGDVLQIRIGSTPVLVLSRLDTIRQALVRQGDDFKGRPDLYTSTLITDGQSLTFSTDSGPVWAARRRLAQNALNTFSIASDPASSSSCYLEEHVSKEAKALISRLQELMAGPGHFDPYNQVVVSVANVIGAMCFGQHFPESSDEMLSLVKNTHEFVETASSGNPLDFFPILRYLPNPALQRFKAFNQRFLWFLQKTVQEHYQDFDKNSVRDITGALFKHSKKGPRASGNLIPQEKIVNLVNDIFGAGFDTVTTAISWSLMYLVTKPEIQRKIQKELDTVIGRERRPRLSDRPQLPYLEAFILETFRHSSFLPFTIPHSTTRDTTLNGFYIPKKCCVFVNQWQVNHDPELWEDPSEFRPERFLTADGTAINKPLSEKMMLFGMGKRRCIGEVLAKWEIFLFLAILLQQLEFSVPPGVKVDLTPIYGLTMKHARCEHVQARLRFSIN

| SMILES | Potency [1] | Potency [2] | Potency [3] | Potency [4] | Potency [5] | Potency [6] | Potency [7] | Potency [8] | Potency [9] | Potency [10] | Potency [11] | Potency [12] | Potency [13] | Potency [14] | Potency [15] | Potency [16] | Potency [17] |
| --- | --- | --- | --- | --- | --- | --- | --- | --- | --- | --- | --- | --- | --- | --- | --- | --- | --- |
| O=C(Oc1ccccc1)c1cccc(C(=O)Oc2ccccc2)c1 | inactive | inactive | inactive | inactive | inactive | 51.2 µM (active) | inactive | 0.456 µM (active) | 28.9 µM (active) | 7.48 µM (active) | – | – | – | – | – | – | – |
| CCN(CC)CCOC(=O)C1(C2CCCCC2)CCCCC1 | – | inactive | – | – | – | – | – | 8.41 µM (active) | – | inactive | inactive | – | – | – | – | – | – |
| C[C@@]12C(=O)OC(=O)[C@]1(C)C1CCC2O1 | inactive | inactive | inactive | 0.266 µM (active) | – | 10.6 µM (active) | 23.7 µM (active) | 1.06 µM (active) | inactive | inactive | inactive | inactive | 0.794 µM (active) | inactive | inactive | – | – |
| CC(=O)OC(OC(C)=O)c1ccc([N+](=O)[O-])o1 | – | – | – | 49.4 µM (active) | – | 15.6 µM (active) | inactive | 24.8 µM (active) | – | – | – | – | – | 16.2 µM (active) | 45.6 µM (active) | 62.2 µM (active) | – |
| O=C(Nc1ccc(Cl)cc1)Nc1ccc(Cl)c(C(F)(F)F)c1 | – | inactive | inactive | 7.5 µM (active) | inactive | 11.9 µM (active) | – | 9.44 µM (active) | – | 13.8 µM (active) | inactive | – | – | – | 25.7 µM (active) | – | – |
| CN(C)CCCN1c2ccccc2CCc2ccccc21 | – | inactive | inactive | – | inactive | – | inactive | – | – | – | – | – | – | – | – | – | – |
| COC(=O)C1=C(C)NC(C)=C(C(=O)OCCCN2CCC(c3ccccc3)(c3ccccc3)CC2)C1c1cccc([N+](=O)[O-])c1 (centres undefined) | – | inactive | inactive | – | – | 26.6 µM (active) | – | – | – | – | inactive | – | – | – | – | 29.8 µM (active) | inactive |
| Cc1ccc(N)cc1O | inactive | inactive | – | – | – | 52.9 µM (active) | – | 34.4 µM (active) | 3.66 µM (active) | 21.8 µM (active) | – | – | – | 3.56 µM (active) | 11.1 µM (active) | – | – |
| CC(C)(c1cc(Br)c(O)c(Br)c1)c1cc(Br)c(O)c(Br)c1 | – | 33.8 µM (active) | – | inactive | inactive | 60.9 µM (active) | – | 54.3 µM (active) and 60.9 µM (active) and 57.9 µM (active) | inactive | – | inactive | – | – | 22.4 µM (active) and 35.5 µM (active) | inactive | inactive | inactive |
| Cc1cc(Nc2ccc(O)cc2)ccc1N | – | – | – | 30.5 µM (active) | – | 27.2 µM (active) | 21.6 µM (active) | 9.64 µM (active) | 39.8 µM (active) | 5.62 µM (active) | inactive | – | – | 19.9 µM (active) | 35.4 µM (active) | 48.3 µM (active) | inactive |
| C=C[C@](C)(O)CC[C@@H]1[C@@]2(C)CCCC(C)(C)[C@@H]2CC[C@@]1(C)O | – | – | – | – | 68.6 µM (active) | 54.5 µM (active) | inactive | 9.69 µM (active) | – | – | inactive | – | – | 1 µM (active) | 31.7 µM (active) | – | – |
| CN1CCN(C2Cc3ccccc3Sc3ccc(Cl)cc32)CC1 (centres undefined) | inactive | inactive | inactive | – | – | – | inactive | inactive | 0.347 µM (active) | – | inactive | 31.6 µM (active) | – | 11 µM (active) | inactive | – | – |
| CCCCCCCCCCCCCCCC | – | – | – | inactive | inactive | inactive | inactive | inactive | inactive | 39.9 µM (active) | inactive | – | – | inactive | inactive | inactive | inactive |
| CC(C)c1cccc(C(C)C)c1N1C(=O)c2ccc(O)cc2C1=O | inactive | inactive | inactive | inactive | – | – | inactive | 27.3 µM (active) | 31.7 µM (active) | 12.6 µM (active) | – | – | – | 39.9 µM (active) | inactive | – | inactive |
| CC(C)(C)CC(C)(C)c1ccccc1O | 49.2 µM (active) | – | – | 70.8 µM (active) | – | 61.4 µM (active) | – | 21.8 µM (active) | – | 17.9 µM (active) | – | – | – | inactive | 35.8 µM (active) | – | 31.1 µM (active) |
| NC(=O)c1nc(-c2cccc(-c3cc(F)ccc3OCC(F)(F)C(F)(F)F)c2)n[nH]1 | – | inactive | inactive | 54.5 µM (active) | inactive | 54.5 µM (active) | – | 61.1 µM (active) | 79.6 µM (active) | 28.3 µM (active) | inactive | – | – | 28.3 µM (active) | – | 61.1 µM (active) | inactive |
